Assay results: the supplement of paper PMC6555819

system: VDR:RXRa (NR concentration 270 nM, RXRa partner concentration 90 nM); assay: PBM binding z-score (relative to random genomic background probes); higher = stronger binding; sequences stand for … in GC…GCGATTGACAGCGTAGAATGAAGG
Description: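 Protein-binding microarray (Agilent 4x180K custom design, double-stranded 60-nt probes: 5' GC cap, 34-nt variable region, 24-nt constant primer region; full probe sequence given). Purified or IVT nuclear receptor:RXRα heterodimers (3:1 NR:RXRα, mostly 270:90 nM) or homodimers were incubated for 1 h in PBS with 2% milk and no ligand, then detected with Alexa488 antibodies. Fluorescence from o1-orientation probes (~5 replicates averaged) was converted to z-scores against 500 random hg19 background probes. Variable regions are seed direct-repeat (DR0–DR5) sites, all their single-nucleotide variants and half-site ablations.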

Row | Sequence | PBM binding z-score
1 | ACTATTAGTTGACTTAGGTCAACCGATACGACGC | 2.42
2 | CTCGAAAGGTCGATTGAGGTGAGTATACGGATAA | 3.76
3 | CAAACTAGGTCACAGAGGTGAAAGTCCGTGCGTA | 5.99
4 | CCTTACGAGTCACGAGGTTATAGCACGACGAGCG | 1.7
5 | CAAACTAGGTCAAAGTCAAAGTCGGTTTGTGCCA | 2.38
6 | GAATATAGGTAATACAAGGTGAAAGTCCGATTGT | 0.758
7 | ATCTCTAGGTAGAGATAGTTCAGTGAATGCAAAT | 0.159
8 | CAGCCTAGGTCAGGGCCTGTATAGGAGGAACGTT | -0.0829
9 | CGAAAGAGGGCATGAGTTGATAGCAAATGCCGAT | 1.22
10 | TATACATGGTCAAAGGCCAGAGTACGAATGTCGA | 0.445
11 | GCGACTGGGGCAAAGCAGGTTACCCTAAGGTTGG | 0.0152
12 | TTACCGAGGTGAGCTGAGGTCGTTGATCCAACTC | 4.51
13 | AGAATGAGGTTATACGTAGATCAGGGACGAAAGT | 1.46
14 | CCTTACGGGTCAAGGTTAAAGCACGGGTGGTACG | 3.5
15 | TTGCCTAGGTCATGGGCCAGTATACCACGCGAAC | 2.21
16 | GGAACGAGGGCAAAGTTGATAGTATCTGTCGACG | 1.21
17 | AGATTGAGGTTATACGTAGATCAGGGAAGAAAGT | 1.23
18 | TCTTGTACATCAAAGGTTAAGAAAGCCGAAGCCT | 1.55
19 | TCGAGTAGGTTACCAATGGAGCATTCAGCTTTCT | -0.303
20 | CCGACTGGGGCATAAGGGTACCATAAGCCAGCCC | -0.316

Row | Sequence | PBM binding z-score
21 | ATATGCAGGTTAGCTGGGGTCATTCAGACTAGGC | 6.21
22 | GATACAGTGTCAAGGCCAGAGTACGCGTATTGAT | 0.126
23 | CATACAGGGTCAGCTAGGCCAGAGCAGGGACGGC | 3.75
24 | TCTGCTAGGTGAGTTGGTCAGCTAACGAGCTGCC | -0.769
25 | AGTCAAAGTTCACTAGCTAACGTAAGATTCAGCT | 3.66
26 | CCGACTGCGGCAGAAAGGTTACCATACCATCCGG | 0.485
27 | TAGCCTAGGTCATGGGCCAATATACCACGCGAAC | 2.06
28 | TCTCGGAGGACAAGAAAGGTCAGAGCTCGACATC | 2.67
29 | TCTTGTACATCAACAGGAGGTTAAGAAAGATCGA | 0.977
30 | ATTTCTAGGTAAGACTCAGTTCAGTGAAGAACGC | 1.6
31 | TGTCCAAGTTCAAAGGTAACGTAAGTATCCACAC | 4.6
32 | CCTTACGGGTCACTGATAGGTTATAGCATTTGGA | 3.6
33 | AGTCAAAGTTCAGGACGAGGTAAGGTAAAGCACG | 2.4
34 | ATCGAAAGGACGTGAGGTGAGTATACAGAAAGGC | -0.301
35 | AGTAGCAGGCCAAGTTTGGGTCACTCAAACAAAG | 0.609
36 | TCATATAGGTAAAAGGGGAAAGTCGGTGTGGTAA | 0.861
37 | TCTAGCAGGCCAGAGGGTCACTCTAGAGGTACGG | 0.978
38 | TAGCCTAGGACATTCAGGGGCCAGTATAGAAAGC | -0.174
39 | ATACCAAGGTGATCGTGAGGTCGTGGATACTAAC | 2.84
40 | CCTTACGGGTCACGAGGATATAGCACGACGAGCG | 3.9
